# Data published in PubChem BioAssay AID1251 (SRMLSC, 2008).
# Values joined by “and” are separate entries in the source; they are usually repeats but may differ in a detail not shown here. Equal entries are not always repeated. Among all 200,000 compounds or so, about 720 (0.36%) were called active. Cut-off read from the data, not from the text of the source: active = inhibition above about 30%; inactive = the rest, inconclusive results apart. This excerpt belongs to a sample that is enriched for actives.
# Experiment: antivirals against arbovirus infection, primary screen, cell-based, full library, 10K replicate subset (AID 1251)
# [1] = arbovirus infection cell-based antiviral screen, at 10 µM, stronger effect = higher value
compound,measurement,setting,value
CC(C)(C)C(=O)NCCCNc1ccc([N+](=O)[O-])cc1,inhibition,[1],1.95% (inactive)
Cc1nc(Nc2ccc3c(c2)OCCO3)c2nnn(Cc3ccccc3Cl)c2n1,inhibition,[1],51.5% (active)
Cc1ccc(N(CCC(=O)O)S(=O)(=O)c2cccc(C(F)(F)F)c2)cc1,inhibition,[1],5.45% (inactive)
CC(=O)N1CCN(S(=O)(=O)c2c(F)cc(F)c(Cl)c2F)CC1,inhibition,[1],6.03% (inactive)
CNCC(O)CN1CCN(c2ccccc2OC)CC1 (stereo not given),inhibition,[1],3.01% (inactive)
O=C(Nc1ccn(Cc2ccc(F)cc2)n1)c1ccncc1,inhibition,[1],3.28% (inactive)
O=C(c1ccc2ccccc2n1)N1CCN(c2ccccc2Cl)CC1,inhibition,[1],36% (active)
CCN(CC)CCNC(=O)c1ccc(NC(=O)c2c(F)cccc2Cl)cc1,inhibition,[1],-4.69% (inactive)
CC(=O)c1sc(NC(=O)c2ccc(C)cc2)nc1C,inhibition,[1],-4.42% (inactive)
CCOC(=O)N1CCN(C(=O)Cn2cnc3ccccc3c2=O)CC1,inhibition,[1],4.88% (inactive)
C=CCn1nc(-c2ccccc2)c2c(C)onc2c1=O,inhibition,[1],4.65% (inactive)
O=C(CN1CCN(S(=O)(=O)/C=C/c2ccccc2)CC1)Nc1ccc(N2CCOCC2)cc1,inhibition,[1],-11% (inactive)
N#Cc1c(-c2ccc(F)cc2)nc(-c2ccccc2)[nH]c1=O,inhibition,[1],6% (inactive)
COc1ccc(C)cc1NC(=O)C(OC(=O)c1cccc(S(=O)(=O)N(C)c2ccccc2)c1)c1ccccc1 (stereo not given),inhibition,[1],2.04% (inactive)
CNC(=S)N1CCN(c2ccccn2)CC1,inhibition,[1],8.2% (inactive)
C=CCn1c(P(C)(=O)O)nc2ccccc21,inhibition,[1],-2% (inactive) and 0.03% (inactive)
Cc1ccc(CN2CCN(Cc3ccc4ncccc4c3)CC2CCO)cc1 (stereo not given),inhibition,[1],4.14% (inactive)
CCCCNC(=O)Nc1c(C)cc(SC#N)cc1C,inhibition,[1],-9.26% (inactive)
O=C(Nc1nc(-c2ccncc2)cs1)C1COc2ccccc2O1 (stereo not given),inhibition,arbovirus infection cell-based antiviral screen; at 10 µM; stronger effect = higher value,-2.24% (inactive)
same,inhibition,arbovirus infection cell-based antiviral screen; measured here: 10K subset replicate screen; at 10 µM; stronger effect = higher value,4.95%
O=C(Nc1nnc(SCc2c(Cl)cccc2Cl)s1)C1CCCO1 (stereo not given),inhibition,[1],-0.49% (inactive)
O=C(Nc1nnc(SCc2ccc(Cl)cc2Cl)s1)C1COc2ccccc2O1 (stereo not given),inhibition,[1],30.9% (active)
CC(=O)Nc1ccc(OCCC[n+]2cccc(C(=O)[O-])c2)cc1,inhibition,[1],1.68% (inactive)
CCN(c1ccc(NC(=O)COC(=O)CCc2nc3ccccc3n2-c2ccccc2)cc1)C(C)C,inhibition,[1],-15.1% (inactive)
Cc1c(Cl)cccc1NC(=O)Nc1ccc(C(=O)N2CCCC2)cc1,inhibition,[1],-2.79% (inactive)
O=C1NC(=Nc2ccc(Cl)cc2)SC1Cc1cccc(Cl)c1Cl (stereo not given),inhibition,[1],30.2% (active)
NC1=NC(=O)C(Cc2cccc(Cl)c2Cl)S1 (stereo not given),inhibition,[1],9.95% (inactive)
O=C1N/C(=N\N=C\c2ccco2)SC1Cc1ccc(F)cc1 (stereo not given),inhibition,[1],29.1% (inactive)
Cc1ccc(C)n1NC(=O)c1ccc([N+](=O)[O-])cc1,inhibition,[1],0.14% (inactive)
CCOC(=O)c1c(Cc2ccc(Cl)cc2)c[nH]c1C,inhibition,[1],-0.75% (inactive)
COc1cccc2c(O)cc(=O)n(C)c12,inhibition,[1],-3.62% (inactive)
Cc1ccc(S(=O)(=O)NCc2csc(C)n2)c(C)c1,inhibition,[1],12.2% (inactive)
Cc1nc(CNS(=O)(=O)c2ccc(Oc3ccccc3)cc2)cs1,inhibition,[1],10.3% (inactive)
Cc1nc(CNS(=O)(=O)c2cccnc2)cs1,inhibition,[1],32.7% (active)
N#C/C(=C\c1ccc(N2CCOCC2)o1)C(=O)N1CCOCC1,inhibition,[1],-2.38% (inactive)
N#Cc1c(NC(=O)C2CCCO2)sc2c1CCCCC2 (stereo not given),inhibition,[1],6.23% (inactive)
N#Cc1c(NC(=O)CCCl)sc2c1CCCCC2,inhibition,[1],-2.94% (inactive)
N#Cc1c(NC(=O)C2CC(Cl)=CCC2C(=O)O)sc2c1CCCCC2 (stereo not given),inhibition,[1],31.9% (active)
CC(=O)Nc1ccc(S(=O)(=O)NCC(=O)OCc2cc(=O)oc3ccc4ccccc4c23)cc1,inhibition,[1],2.02% (inactive)
Cc1cc(C)n2nc(C(=O)N(C)C(c3ccccc3)c3ccccc3)nc2n1,inhibition,[1],24.9% (inactive)
COc1cc(C(=O)NCc2ccc(-n3cccc3)cc2)cc(OC)c1OC,inhibition,[1],2.99% (inactive)
N#Cc1ccccc1Sc1ccccc1C(=O)OCC(=O)NC1CCCCC1,inhibition,[1],5.04% (inactive)
COC(=O)C1=C(NC(=O)C(C)(C)C)CCS1,inhibition,[1],2.37% (inactive)
Cc1ccnc(NS(=O)(=O)c2ccc(NC(=O)c3ccc(S(=O)(=O)N(C)C)cc3)cc2)n1,inhibition,[1],14.3% (inactive)
Cc1c(CCOC(=O)CC23CC4CC(CC(C)(C4)C2)C3)sc[n+]1Cc1ccc([N+](=O)[O-])cc1,inhibition,[1],-19.1% (inactive)
COC(=O)C1=C(C(=O)OC)C(c2cc([N+](=O)[O-])ccc2O)c2sc(=O)[nH]c2S1 (stereo not given),inhibition,[1],-2.76% (inactive)
Cc1ccc(NC(=O)c2ccccn2)cc1S(=O)(=O)N1CCOCC1,inhibition,[1],20% (inactive)
Cc1cccc(NC(=O)NC(=S)NC(=O)c2ccccc2)c1,inhibition,[1],10.4% (inactive)
CCC(=O)NCc1cc(-c2nn(C)c(=O)c3ccccc23)ccc1OC,inhibition,[1],-10.6% (inactive)
O=C(COC(=O)c1ccccc1F)Nc1cc(S(=O)(=O)N2CCOCC2)ccc1N1CCCC1,inhibition,[1],3.02% (inactive)
